The text below walks through data of PubChem BioAssay AID1345085 (National Center for Advancing Translational Sciences (NCATS), 2018).

Records with an inconclusive call do not appear. Activity calls are given as the source filed them. Calls follow the shape of the dose curve; as a rule, active = well fitted cell-killing curve with a large enough effect; inconclusive = small, poorly fitted or top-dose-only effect, or effect the other way; inactive = no such curve, though single readings can be large or run the other way. *1 amine or outer side, *2 acyl side, *3 side chain or, on linkers, in order; H or OH if unused. Where a SMILES comes first, the peptide text is derived from it. Bridges are numbered along the chain shown (N, C = ends). Roman numbers before positions name the chains, in order. [ ]: non-standard residue; d: D form. Actinocin(9to1) = Cc1c2oc3c(C)ccc(C(=O)[*:1])c3nc-2c(C(=O)[*:2])c(N)c1=O; NMeV = CN[C@H](C(=O)O)C(C)C; Sar = CNCC(=O)O
% is scaled to controls: 0 for no effect and ±100 for the full control effect; potency is read from the fitted curve at half-maximal effect.

The assay has as its system CAOV3. In words: Confirmatory qHTS for gynecologic anti-cancer compounds from libraries of approved drugs and bioactive compounds. Also: nearly all actives have a fitted effect of over 55% in size. Conditions: gynecologic cancer cell panel viability, ATPlite luminescence, 48 h; series mostly up to 57.6 µM; activity change, negative = viability loss: at the top concentration. Summed up: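 Seeding 1,000 cells per well preceded overnight (16 h) attachment, after which 48 h drug treatment across 57.5 uM–0.977 nM (11 points) was applied. Remaining cellular ATP, detected by ATPlite luminescence, defined IC50.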
(In qHTS, concentration-response curves come from the screen itself.)
For the compound `CCN1CCN(Cc2ccc(-c3cc4c(NC(C)c5ccccc5)ncnc4[nH]3)cc2)CC1` (stereo not drawn), the Potency is 27.3 µM (active).

Take `Cc1c2oc3c(C)ccc(C(=O)N[C@@H]4C(=O)N[C@H](C(C)C)C(=O)N5CCC[C@H]5C(=O)N(C)CC(=O)N(C)[C@@H](C(C)C)C(=O)O[C@@H]4C)c3nc-2c(C(=O)N[C@@H]2C(=O)N[C@H](C(C)C)C(=O)N3CCC[C@H]3C(=O)N(C)CC(=O)N(C)[C@@H](C(C)C)C(=O)O[C@@H]2C)c(N)c1=O` (I: T[dV]P[Sar][NMeV] / II: T[dV]P[Sar][NMeV]; ester I:1-I:C, II:1-II:C; linker I:N-II:N via Actinocin(9to1)): the Potency was 0.344 µM (active).

In the case of `CN(C)C/C=C/C(=O)Nc1cc2c(Nc3ccc(F)c(Cl)c3)ncnc2cc1OC1CCOC1` (stereo not drawn), the Potency was 10.9 µM (active).

For the compound `CN(C)CCC(CSc1ccccc1)Nc1ccc(S(=O)(=O)NC(=O)c2ccc(N3CCN(Cc4ccccc4-c4ccc(Cl)cc4)CC3)cc2)cc1[N+](=O)[O-]` (stereo not drawn), the Potency was 9.68 µM (active).

Turning to `COc1ccc(-c2ccc3c(N4CCOCC4C)nc(N4CCOCC4C)nc3n2)cc1CO` (stereo not drawn), the “activity change, negative = viability loss” value was -2.81% (inactive).

As for `Cc1ccccc1C(OCCN(C)C)c1ccccc1` (stereo not drawn), the “activity change, negative = viability loss” value was 8.74% (inactive).

Turning to `CNc1nc(Nc2ccc(C(=O)N3CCOCC3)cc2OC)ncc1Cl`, the “activity change, negative = viability loss” value is 10.9% (inactive).

Take `COc1ccc(-c2cc3nccn3c(Nc3ncccc3C(N)=O)n2)cc1OC`: the “activity change, negative = viability loss” value was -6.41% (inactive).

As for `S=c1nc[nH]c2nc[nH]c12`, the Potency is 0.769 µM (active).

As to `C[C@@]1(C(=O)Nc2ccc(F)nc2)CCCN1c1nc(Nc2cc(C3CC3)[nH]n2)c2cccn2n1`, the Potency was 12.2 µM (active).

Regarding `CCCCN(CCCC)C(=O)CN1C[C@H](c2ccc3c(c2)OCO3)[C@@H](C(=O)O)[C@@H]1c1ccc(OC)cc1`, the “activity change, negative = viability loss” value is -12.5% (inactive).

With `Cn1cnc2c(F)c(Nc3ccc(Br)cc3Cl)c(C(=O)NOCCO)cc21`, the “activity change, negative = viability loss” value is -18.7% (inactive).

With `CC(=O)Nc1cccc(-n2c(=O)n(C3CC3)c(=O)c3c(Nc4ccc(I)cc4F)n(C)c(=O)c(C)c32)c1`, the “activity change, negative = viability loss” value is -0.209% (inactive).

With `C=CC(=O)Nc1cccc(Oc2nc(Nc3ccc(N4CCN(C)CC4)cc3)ncc2Cl)c1`, the Potency was 19.3 µM (active).

For the compound `COc1cc(Nc2ncc(F)c(Nc3ccc4c(n3)N(COP(=O)(O)O)C(=O)C(C)(C)O4)n2)cc(OC)c1OC`, the Potency was 3.43 µM (active).

On to `c1nc2nc(Nc3ccc(N4CCOCC4)cc3)nc(NC3CCCCC3)c2[nH]1`, for which the Potency was 4.73 µM (active).

Take `Cc1nc(N)sc1-c1ccnc(Nc2ccc(N3CCOCC3)cc2)n1`: the Potency was 3.43 µM (active).

Regarding `OCc1ccc(-c2ccc(-c3ccc(CO)s3)o2)s1`, the Potency is 0.668 µM (active).

Consider `COc1cc(C(=O)N2CCC(N3CCN(C)CC3)CC2)ccc1Nc1ncc2c(n1)N(C)c1ccccc1C(=O)N2C`, for which the Potency was 10.9 µM (active).

As for `Cc1cnc(CNC(=O)c2c(=O)c3ccc(N4CCCN(C)CC4)nc3n3c2sc2ccccc23)cn1`, the activity change, negative = viability loss is 22.5% [at 10.7 µM] (inactive).

Turning to `Nc1ccn([C@@H]2O[C@H](CO)[C@@H](O)C2(F)F)c(=O)n1`, the Potency is 0.217 µM (active).

`Cc1c(C)n(Cc2ccc(-c3ccccc3C(=O)O)cc2)c2ccc(C(=O)N[C@@H](C)c3ccc([N+](=O)[O-])cc3)cc12`: the “activity change, negative = viability loss” value is 11.8% (inactive).

With `CCN1C[C@H](C)n2c(c(O)c3c(=O)n(Cc4ccc(F)c(Cl)c4)nc(C(=O)NC)c32)C1=O`, the “activity change, negative = viability loss” value is 18.8% (inactive).

For the compound `CC(C)C[C@H](NC(=O)[C@H](Cc1ccccc1)NC(=O)c1cnccn1)B(O)O`, the Potency was 0.0769 µM (active).

On to `Cc1ccc(C(N)=O)cc1Nc1nccc(-c2cn(C(C)C)c3cnccc23)n1`, for which the Potency was 17.2 µM (active).

In the case of `CCOc1cc2ncc(C#N)c(Nc3ccc(F)c(Cl)c3)c2cc1NC(=O)/C=C/CN(C)C`, the Potency was 19.3 µM (active).

In the case of `COc1cc2c(Oc3ccc(-c4cnc(Nc5ccc(F)cc5)n(C)c4=O)cc3F)ccnc2cc1OCCCN1CCOCC1`, the Potency was 19.3 µM (active).

With `OC[C@H]1O[C@@H](n2cnc3c(=S)nc[nH]c32)[C@H](O)[C@@H]1O`, the Potency is 1.37 µM (active).

With `O=c1c2ccccc2nc2n1CCc1c-2[nH]c2ccccc12`, the “activity change, negative = viability loss” value is -12.1% (inactive).

Regarding `O=C(/C=C/c1cccc(S(=O)(=O)Nc2ccccc2)c1)NO`, the Potency was 10.6 µM (active).

Regarding `CC(C)[C@@H](CS(=O)(=O)C(C)C)N1C(=O)[C@@](C)(CC(=O)O)C[C@H](c2cccc(Cl)c2)[C@H]1c1ccc(Cl)cc1`, the “activity change, negative = viability loss” value was -16.5% (inactive).

With `CC(Oc1cc(-n2cnc3ccc(CN4CCN(C)CC4)cc32)sc1C(N)=O)c1ccccc1C(F)(F)F` (stereo not drawn), the Potency is 27.3 µM (active).

In the case of `Cn1cnc2c(F)c(Nc3ccc(Br)cc3F)c(C(=O)NOCCO)cc21`, the “activity change, negative = viability loss” value is 9.19% (inactive).
